Compound activity from PubChem.
Only some compounds are listed: those with a hit (about 2.4% of all), similar ones and a draw of the others.
Pol kappa inh: qHTS for Inhibitors of Polymerase Kappa; DNA polymerase kappa (Homo sapiens), Q9UBT6; 400,000 tested, 0.53% active; AID 588579, 2011; Potency, µM (titrated, usually from 107 µM), most hits filed as inhibitors; purified Pol kappa, fluorescent DNA synthesis assay, 10 min
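Fluorescent qHTS in 1536-well format: enzyme (10 nM) and compound sat 15 min at room temperature before 50 nM substrate (final) was added. Signal taken at 0 and 10 min; no-enzyme buffer wells were negative controls.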
FEN1 inhibitor: qHTS Assay for the Inhibitors of Human Flap endonuclease 1 (FEN1); P39748; Recombinant FEN1 flap cleavage, fluorescence, 15 min; Potency, µM (top dose mostly 114 µM), actives largely listed as inhibitors; 390,000 tested, 0.35% active; AID 588795, 2011; further: nearly all actives have a fitted effect of over 65% in size
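Compounds are tested as a concentration series against 10 nM FEN1; after a 15 min room-temperature preincubation, 50 nM substrate starts cleavage, with plate reads at 0 and 15 min. Normalized responses are fitted by a Hill equation.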
Pol beta inh: qHTS Assay for Inhibitors of DNA Polymerase Beta. P06746. Pol beta primer extension/strand displacement, fluorescence kinetic. Potency, µM (top dose mostly 114 µM), hits mostly inhibitors. 340,000 tested, 1.3% active. AID 485314, 2010
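Human Pol beta at 10 nM; strand-displacement substrate 50 nM final. Compound exposure 15 min at room temperature before start, reaction 10 min at room temperature.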
WRN inhibitor: qHTS for Inhibitors of WRN Helicase; Bifunctional 3'-5' exonuclease/ATP-dependent helicase WRN (Homo sapiens), Q14191; WRN helicase unwinding, fluorescent forked duplex, kinetic; Potency, µM (doses to about 114 µM), hits mostly inhibitors; 360,000 tested, 0.46% active; AID 651768, 2012; further: nearly all actives have a fitted effect of over 55% in size
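Fluorescence dequenching readout, ex 525 nm/em 598 nm, kinetic mode: forked duplex DNA (100 nM final) with adjacent fluorophore and quencher unwound by WRN (20 nM final) with 2 mM ATP. Compound preincubation 15 min, room temperature.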
POLI inh: qHTS for Inhibitors of Polymerase Iota. DNA polymerase iota (Homo sapiens), Q9UNA4. Pol iota fluorescent replication assay, 10 min. Potency, µM (doses to about 115 µM), actives largely listed as inhibitors. 390,000 tested, 1% active. AID 588590, 2011
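Fluorescent replication assay read twice, at 0 min and 10 min after adding 50 nM (final) substrate. Enzyme (10 nM) and compounds were first incubated 15 min at room temperature; enzyme-free buffer wells were negative controls.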
Pol eta inh: qHTS for Inhibitors of Polymerase Eta; Potency, µM (series often up to 114 µM), actives largely listed as inhibitors; recombinant Pol eta, fluorescent DNA replication assay; AID 588591, 2011; 390,000 tested, 1.2% active
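Fluorescent replication assay: 50 nM final substrate added after a 15 min room-temperature compound preincubation with 10 nM enzyme. Signal taken at 0 min and again at 10 min.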
A number is an active result; n = inactive; u = inconclusive; x = no result given; [ ] = remark or other dose. The call rests on the fitted dose curve; in most records, active means well fitted curve in the direction sought with a large enough effect; inconclusive means small, poorly fitted or top-dose-only effect, or another doubt; inactive means no such curve, though single readings can be large; an effect the other way counts as inactive or inconclusive.

SMILES	Pol kappa inh	FEN1 inhibitor	Pol beta inh	WRN inhibitor	POLI inh	Pol eta inh
COc1ccc2c(C)c(CCC(=O)NCc3ccccc3Cl)c(=O)oc2c1C	n	n	n	x	n	n
Oc1ccc(/C=N/N2CCCCC2)c(O)c1O	u	u	35µM	u	u	n
COC(=O)CCCC1=CC2=CC(=O)C(C)(OC(=O)c3cccs3)C(=O)C2=CN1CCc1ccccn1 (centres undefined)	n	n	n	n	n	n
O=c1c(CO)cc(CO)cc(CO)c1O	n	n	n	n	u	n
CN(C)c1ccc(CC2C(=O)Nc3ccccc32)cc1 (centres undefined)	n	n	n	n	25µM	n
COC/C=C/C1=CC2=CC(=O)C(C)(OC(=O)c3cnc4ccccc4n3)C(=O)C2=CN1CC(C)C (centres undefined)	u	u	x	n	u	25µM
COc1ccc(Cl)cc1NC(=O)c1c(NCc2cccs2)sc2c1CCCC2	n	n	u	x	n	50µM
O=C(COc1ccc(Cl)cc1)NCc1ccccc1	n	n	n	n	n	n
Cc1nn2c(=O)cc(COc3ccc(/C=C(\C#N)C(=O)Nc4ccccc4C)cc3)nc2s1	u	n	u	x	20µM	n
Cc1ccc(C(=O)NCC(=O)OC(C)C(=O)Nc2ccc(N(C)C)cc2)s1 (centres undefined)	n	n	n	n	n	n
Cc1ccc(N=CNc2ccc(C)cc2C)c(C)c1	n	n	n	n	n	n
O=C(NCCCCNC(=O)c1ccccc1Br)c1ccccc1Br	n	n	x	n	n	n
CCOC(=O)c1c(NC(=O)/C=C/C(=O)O)sc(C)c1-c1ccc(C(C)(C)C)cc1	n	n	u	n	u	22.4µM
Cc1cc(C)c2c(c1)/C(=N/Nc1ccc(S(N)(=O)=O)cc1[N+](=O)[O-])CCC2	n	n	n	n	n	n
O=C(Cn1ncc(Cl)c(Cl)c1=O)NC1CCCCC1	n	n	x	n	n	n
Cc1ccc2ccccc2[n+]1CCCCI	u	n	x	x	n	x
COc1cc(/C=C2\C(=O)N(c3ccc(NC(C)=O)cc3)N=C2c2ccccc2)ccc1O	n	n	n	n	u	n
COc1ccc(CCN2C(=O)C=CC2=O)cc1OC	n	n	x	32µM	n	n
CCc1ccc(OC(=O)/C=C/c2ccco2)cc1	u	n	35.5µM	n	u	n
C=CCOc1cccc(C2/C(=C(/O)c3ccc4c(c3)CC(C)O4)C(=O)C(=O)N2CCN2CCOCC2)c1 (centres undefined)	n	n	n	n[11.6 µM]	89µM	n
Oc1ccccc1C1=Nc2ncnn2C(c2ccc(F)cc2)C1 (centres undefined)	n	n	32µM	u	n	u
Cc1ccc(C2C(C#N)=C(N)SC(N)=C2C#N)c(C)c1	n	n	n	n	25.1µM	n
CCS(=O)(=O)N1Cc2ccccc2CC1C(=O)Nc1ccc(F)c(F)c1F (centres undefined)	n	n	n	n	n	n
C[C@@]1(C(=O)O)NCCc2cc(O)c(O)cc21	1.8µM	x	x	x	x	x
CC1C/C(=N\NC(N)=S)c2cc(Cl)ccc2S1 (centres undefined)	n	n	n	n	79.4µM	n
SMILES	Pol kappa inh	FEN1 inhibitor	Pol beta inh	WRN inhibitor	POLI inh	Pol eta inh
CCN(C)c1ccc(/C=C/c2ccnc3ccccc23)cc1	n	n	x	x	u	x
CS(=O)(=O)Nc1ccc(C2=NN(C(=O)C3CCCCC3)C(c3cccs3)C2)cc1 (centres undefined)	n	n	n	n	n	n
CCCCN(C)CCN1C(=O)C2C(C(=O)Nc3ccc(OC)cc3)C3C=CC2(O3)C1C(=O)NC1CCCCC1 (centres undefined)	n	n	n	n	n	n
Cc1cccc(-n2c(C)cc(/C=C3/C(=N)N4C(c5ccccc5)=CSC4=NC3=O)c2C)c1	n	n	n	n	n	n
O=C(N/N=C/c1ccc(Cl)cc1Cl)c1ccc2nc[nH]c2c1	n	n	16µM	n	n	n
C#CCOCCOCCOCCNc1nc(N2CCN(C(=O)CCCCCCCCCCNC(=O)[C@@H](CCC(=O)O)n3cc(CCCCCN)nn3)CC2)nc(N2CCN(C(=O)CCCCCCCCCCNC(=O)[C@H](CCCCN)n3cc(C[C@@H](C)CC)nn3)CC2)n1	n	u	x	n	n	89.1µM
CCCc1cc(C(=O)Cc2ccccn2)c(O)cc1O	n	n	n	n	n	n
CC1CN(C(=O)Cn2cc(SCC(=O)N3CCOCC3)c3ccccc32)CC(C)O1 (centres undefined)	n	n	n	n	n	n
CCOC(=O)c1sc(=S)n(-c2ccccc2)c1C	n	n	n	n	n	n
CC1=C([N+](=O)[O-])C(c2ccc(O)c(O)c2)NC(=O)N1 (centres undefined)	n	n	n	n	79.4µM	n
CC(C)(C)c1cc(CCC(=O)NCCc2ccccn2)cc(C(C)(C)C)c1O	n	n	n	n	n	n
C#CCOCCOCCOCCNc1nc(N2CCN(C(=O)CCCCCCCCCCNC(=O)[C@H](CCCCN)n3cc(CCO)nn3)CC2)nc(N2CCN(C(=O)CCCCCCCCCCNC(=O)[C@H](CCCCN)n3cc(C[C@@H](C)CC)nn3)CC2)n1	n	28.2µM	x	50.1µM	u	79.4µM
Fc1ccc(-n2cc(-c3ccccc3)c3c(=S)nc[nH]c32)cc1	u	n	n	n	79µM	n
CC(C)OC(=O)c1cc(-c2ccc(C=O)o2)ccc1Cl	n	n	20µM	n	n	u
COc1ccc(CNC(=O)C2CC(C)=C(C)CC2C(=O)O)cc1OC (centres undefined)	n	n	n	n	n	n
Cc1[nH]n(C(N)=S)c(=O)c1C(c1ccccc1)C(C#N)C#N (centres undefined)	n	n	n	n	u	n
COc1ccccc1-c1nnc(N(C)C(=O)C2CCCO2)s1 (centres undefined)	n	n	n	n	n	n
O=C1CCCC2=C1C1O[C@](c3ccsc3)(Cc3c1ccc1ccccc31)O2	x	x	3.98µM	x	x	x
